# This is one part of a sample in which hits are shown more often than they occur.
# Cycloheximide cs: counter-screen hit for Shiga toxin inhibitors, cycloheximide | cell reporter, cycloheximide protein synthesis inhibition counterscreen | max response, % | 12% of 300,000 active | AID 2314; in the data active means max response mostly above about 13%, no sharp cut-off; inactive means mostly below about 14%; further: read at 38.3 µM for the half of the compounds with a filed dose; 0% is about no effect
# Shiga inhibitor: inhibitors of Shiga toxin in Vero cells. Vero cells, Shiga toxin protein synthesis inhibition reporter. 9.2% of 290,000 active. inhibition, % at 38.7 µM; in the data active means inhibition mostly above about 28%, no sharp cut-off; inactive means mostly below about 43%; further: 0% is about no effect
# LASV entry inh: blocks Lassa virus binding to or entry into cells; Lassa virus pseudotype entry inhibition, cell reporter; Potency, µM (top dose mostly 37.9 µM), without a hit: at the top dose activity change, negative = inhibition, actives largely listed as inhibitors; 1.2% of 300,000 active; AID 540256; calls by dose curve; tested in HEK293 cells; further: potency means the concentration at half of the fitted maximal effect; on the % scale 0 is the no-effect control and ±100 the full control effect; nearly all actives have a fitted effect of over 50% in size
# AMA1-RON2 inh: inhibitors of Plasmodium falciparum AMA1-RON2 interaction | AlphaScreen AMA1-biotinylated RON2 peptide binding | Potency, µM (highest dose often 58.2 µM), for inactives: top-dose activity change, negative = inhibition, hits mostly inhibitors | 0.2% of 360,000 active; active means well fitted inhibition curve with a large enough effect; inconclusive means small, poorly fitted or top-dose-only effect; inactive means no such curve, though single readings can be large or run the other way;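 further: potency means the concentration at half of the fitted maximal effect; 0% = vehicle wells and -100% = peptide control; nearly all actives have a fitted effect of over 45% in size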
#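 AMA1 (3D7) with his tag at 25 nM final met compounds first, then biotinylated RON2 peptide at 25 nM; detection used donor plus acceptor beads, 10 µg/mL apiece, read by AlphaScreen after 30 min at room temperature.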
# Marburg entry inh: blocks Marburg virus binding to or entry into cells. Marburg virus pseudotyped entry inhibition, cell reporter. Potency, µM (titrated, usually from 37.8 µM), without a hit: at the highest dose activity change, negative = inhibition, usual class: inhibitors. 1.8% of 300,000 active. AID 540276; calls by dose curve; tested in HEK293 cells; further: potency means the concentration at half of the fitted maximal effect; on the % scale 0 is the no-effect control and ±100 the full control effect
# An asterisk follows results filed as active; ? = inconclusive; · = no result shown; + = active, no number; [ ] = another dose, or the depositor's remark.
SMILES,Cycloheximide cs,Shiga inhibitor,LASV entry inh,AMA1-RON2 inh,Marburg entry inh
CCOC(=O)C1CCCN(c2ncnc3c2cnn3-c2ccc(OC)cc2)C1 (stereo not drawn),35*,70*,-8%,-1%,-3%
O=C(NC1CCN(C(=O)N2c3ccccc3Sc3ccccc32)CC1)c1ccco1,-3,-9,?,10%,?
c1csc(-c2csc3nc(CN4CCOCC4)nc(NCc4ccc5c(c4)OCO5)c23)c1,8,1,-13%,-29%,18µM*
COc1ccc(C(=O)NCCS(=O)(=O)N2CCCC2)cc1,·,·,10%,0%,30%
Cc1ccc2nc(N3C(=O)C(O)=C(C(=O)c4ccc(C)o4)C3c3ccco3)sc2c1 (stereo not drawn),·,·,·,-10%,·
C#CCCOC(=O)N1C2=NC3=C(C(=O)N(Cc4ccc5c(c4)OCO5)C3=O)C3N(C)c4ccccc4[C@]23C[C@H]1CO (stereo partly drawn),·,·,?,·,-23%[14.2 µM]
NC(=O)c1ccccc1N/C=C/C(=O)c1ccccc1,47*,56*,-2%,-8%,11%
CCOc1ccc(N=C2NN=C(c3cc(C)n(CC4CCCO4)c3C)CS2)cc1 (stereo not drawn),-1,-6,4%,8%,21%[46.1 µM]
COc1ccc(CNc2nc3ccccc3n2CCN2CCCCC2)c(OC)c1,10,24,-23%,?,?
Cc1ccc(OCC(=O)N2CCN(c3nnc(-c4ccc(C)cc4)c4ccccc34)CC2)cc1,1,-11,?,-21%,4.1µM*
O=C(COC(=O)c1ccccn1)c1cccc(Br)c1,5,15,7%,-8%,18%
CCOc1cc(C(=O)Nc2ccc(-c3nc4cc(Cl)ccc4o3)cc2)cc(OCC)c1OCC,·,·,22%[46.1 µM],·,·
CCOc1cccc(C(=O)NC(=S)Nc2cccnc2)c1,38*,80*,?,-1%[2.32 µM],?
Oc1ccc(/C=N/Nc2ccnc3cc(Cl)ccc23)c(O)c1,23*,38*,·,-4%,2%
Cc1c(C(=O)N2CCCCCC2)c(S(=O)(=O)Nc2cccc(C#N)c2)c(C)n1C,·,·,8%[46.1 µM],·,·
Cc1ccccc1OCCN1C(=O)c2ccccc2C1=O,47*,154*,3%,0%,0%
COc1ccc(-c2cc3ccc(OC)cc3cn2)cc1,·,·,·,5%,·
Cc1ccc2oc(C(=O)NCc3ccc4c(c3)OCO4)c(C)c2c1,24*,2,?,-3%,5%
O=C(CC1(O)C(=O)Nc2ccccc21)c1ccc(-n2cnnn2)cc1 (stereo not drawn),24*,28,-5%[46.1 µM],-8%,?
COc1ccc(NC(=O)NCCN2C(=O)C3C4C=CC(C4)C3C2=O)cc1 (stereo not drawn),32*,60*,9%,-2%,?
CCOc1ccc(S(=O)(=O)N2CCC(C(=O)N3CCCC3)CC2)cc1C,-6,-4,?,-10%,-13%[46.1 µM]
O=C(COc1ccc2c(c1)OCO2)NC12CC3CC(CC(C3)C1)C2,17*,44*,4%,-16%,6%[46.1 µM]
CN1OC[C@@H]2CN(C(=O)Nc3ccccc3)[C@H](c3ccc(N4CCCCC4)cc3)C[C@@H]21,·,·,·,-2%,·
CC(C)CCn1c(/C=C/c2ccccc2)nc2ccccc21,·,·,26%[46.1 µM],·,?
O=[N+]([O-])c1cc(Cl)ccc1NCCc1ccccn1,18*,57*,18%,22µM*,27%[46.1 µM]
SMILES,Cycloheximide cs,Shiga inhibitor,LASV entry inh,AMA1-RON2 inh,Marburg entry inh
COc1ccccc1Nc1nc(N)nc(CSC(=S)N2CC(C)CC(C)C2)n1 (stereo not drawn),10,18,-3%,9%[2.32 µM],-30%
Cc1ccc(C(=O)N2CCc3cc(CNC(=O)COc4ccccc4)ccc32)cc1,·,·,-6%[46.1 µM],·,·
Cc1ccc(C)c(C(=O)CCC(=O)NNC(=O)c2cccs2)c1,·,·,-6%,36%[11.6 µM],-6%
CC#CC(=O)NCC1(N(C)Cc2ccccc2)Cc2ccccc2C1,1,8,·,-3%,·
O=C(CSc1nnc(CNC(=O)c2ccccc2)o1)NCc1ccc2c(c1)OCO2,5,-4,-11%,-4%,21%
CC(C)(C)c1ccc(OCC(=O)Nc2ccncc2)c(Br)c1,31*,100*,·,13%,·
CCOc1ccc(CCNC(=O)Cn2ncn3nc(-c4ccc(OC)cc4)cc3c2=O)cc1,6,12,·,14%,·
CC1C(=O)NN=C1C(=O)N/N=C/c1cccs1 (stereo not drawn),19*,86*,·,51%,·
COc1ccc(C(=O)Nc2cc(Cl)ccc2Cl)c(OC)n1,18*,21,?,1%,13%
O=C1c2ccccc2C(=O)N1CC(O)COc1ccccc1Cl (stereo not drawn),45*,91*,·,-2%,·
O=C(OCC(F)(F)F)c1cccc(COc2ccc3ccccc3c2)c1,82*,140*,?,71%,1.3µM*
Cc1nn(C(=O)COc2ccccc2Br)c(C)c1Sc1ccccc1,·,·,-15%[46.1 µM],·,22%[46.1 µM]
O=C(NCc1ccon1)C1CCC(=O)N(Cc2cccc(C(F)(F)F)c2)C1 (stereo not drawn),20*,39,·,3%,·
Cc1ccc(NC(=O)COc2ccc3oc4c(c3c2)CCCC4)cc1C,·,·,1%[46.1 µM],·,9%[46.1 µM]
COCCNC(=O)c1sc2nc(-c3ccccc3)cn2c1C,29*,70*,23%,2%,34%
CC12CCC(C(=O)N(CSC(=S)N/N=C\c3ccccc3O)C1=O)C2(C)C (stereo not drawn),26*,56,?,20µM*,-30%[46.1 µM]
COc1ccc(OCCOC(=O)Nc2ccccc2)cc1,-3,-7,0%,3%,-7%[46.1 µM]
COc1ccccc1C1c2ccc3ccccc3c2Oc2ncn(CCN(C)C)c(=N)c21 (stereo not drawn),-4,-7,?,-18%,2.8µM*
Cc1cc(N/N=C/c2cccc(Br)c2)nc2ccccc12,33*,24*,13%,8%,-15%
O=C(CN(Cc1ccccc1)S(=O)(=O)c1ccccc1)N/N=C/c1ccc2c(c1)OCO2,0,8,7.3µM*,-1%,?
Cc1cc(C)c(C)c(OCCN2CC(C)OC(C)C2)c1 (stereo not drawn),-3,·,·,28µM*,·
Cc1ccc(NC(=O)C(NC2CCCc3ccccc32)c2ccccc2)cc1Cl (stereo not drawn),26*,15,?,-22%,?
CCn1c(=O)c2cc(C(=O)NCCCN3CCN(c4ccc(F)cc4)CC3)sc2c2ccccc21,·,·,7%[46.1 µM],·,?
OC1CCCN(Cc2nc(Cc3ccccc3Cl)no2)C1 (stereo not drawn),17*,28,·,0%,·
CCS(=O)(=O)N1CCCC(C(=O)NCCOC)C1 (stereo not drawn),·,·,27%[46.1 µM],·,·
SMILES,Cycloheximide cs,Shiga inhibitor,LASV entry inh,AMA1-RON2 inh,Marburg entry inh
COCc1nnc(NC(=O)c2ccc(OC)cc2OC)s1,47*,104*,?,-1%,?
Cc1ccc(NC(=O)C2CCCN(S(=O)(=O)c3ccc4[nH]c(=O)ccc4c3)C2)c(C)c1 (stereo not drawn),-2,-1,·,-3%,·
Cc1cc(C)n(-c2nc3ccccc3s2)n1,56*,109*,16%,13%,?
Cc1ccc(NC(=O)CCOc2ccccc2C)cc1C,26*,40,?,14%,?
Cc1ccsc1CNC(=O)C1(C)CCN1C(C)C (stereo not drawn),·,·,·,8%,·
CCc1cccc(NC(=O)c2sc3nc4n(c(=O)c3c2C)CCC4)c1,28*,73*,·,9%,·
COc1cc(/C=N/NC(=O)c2ccc3c(c2)OCCO3)c(Br)c(Br)c1O,32*,30,·,19%,·
